# The full list was thinned out, with the strongest signals kept by preference.
# B1: Gal 3 (Homo sapiens), P17931 (protein)
# chain: MADNFSLHDALSGSGNPNPQGWPGAWGNQPAGAGGYPGASYPGAYPGQAPPGAYPGQAPPGAYHGAPGAYPGAPAPGVYPGPPSGPGAYPSSGQPSAPGAYPATGPYGAPAGPLIVPYNLPLPGGVVPRMLITILGTVKPNANILDFQRGNDVAFHFNPRFNENNRRVIVCNTLLDNNWGREERQSVFPFESGKPFKIQVLVEPDHFKVAVNDAHLLQYNHRVKKLNEISKLGISGDIDLTSASYTMI
# Key:
# Assay in all cases: glycan array binding signal (z-score within array); higher = stronger binding
# Details in all cases: glycan notation: IUPAC condensed, linker removed; mutation: K176L
# [1] = molecular target: Fuc(a1-2)Gal(b1-4)GlcNAc(b1-3)Gal(b1-4)GlcNAc
# Procedure, shortened: (§1)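 Negative Z-scores can be read as non-binding. The Z-score is calculated within each array and then averaged across arrays of one protein sequence at different concentrations or buffers and across linkers. Arrays, 3228 in all, were curated from the Consortium for Functional Glycomics database and kept only where the protein sequence was available.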
# [2] = molecular target: Fuc(a1-2)Gal(b1-4)GlcNAc(b1-3)Gal(b1-4)GlcNAc(b1-3)Gal(b1-4)GlcNAc
# Procedure, shortened: as §1
# [3] = molecular target: Fuc(a1-2)[Gal(a1-3)]Gal(b1-3)GlcNAc(b1-2)Man(a1-3)[Fuc(a1-2)[Gal(a1-3)]Gal(b1-3)GlcNAc(b1-2)Man(a1-6)]Man(b1-4)GlcNAc(b1-4)GlcNAc
# Procedure, shortened: as §1
# [4] = molecular target: Fuc(a1-2)[Gal(a1-3)]Gal(b1-4)GlcNAc(b1-2)Man(a1-3)[Fuc(a1-2)[Gal(a1-3)]Gal(b1-4)GlcNAc(b1-2)Man(a1-6)]Man(b1-4)GlcNAc(b1-4)GlcNAc
# Procedure, shortened: as §1
# [5] = molecular target: Fuc(a1-2)[GalNAc(a1-3)]Gal(b1-4)GlcNAc
# Procedure, shortened: as §1
# [6] = molecular target: Fuc(a1-2)[GalNAc(a1-3)]Gal(b1-4)GlcNAc(b1-3)Gal(b1-4)GlcNAc(b1-3)Gal(b1-4)GlcNAc
# Procedure, shortened: as §1
# [7] = molecular target: Fuc(a1-3)[Gal(b1-4)]GlcNAc
# Procedure, shortened: as §1
# [8] = molecular target: Fuc(a1-3)[GalNAc(b1-4)]GlcNAc
# Procedure, shortened: as §1
# [9] = molecular target: Gal(a1-4)Gal(b1-3)GlcNAc(b1-2)Man(a1-3)[Gal(a1-4)Gal(b1-3)GlcNAc(b1-2)Man(a1-6)]Man(b1-4)GlcNAc(b1-4)GlcNAc
# Procedure, shortened: as §1
# Gal(a1-4)Gal(b1-4)Glc = molecular target: Gal(a1-4)Gal(b1-4)Glc
# Procedure, shortened: as §1
# Gal(b1-3)GalNAc = molecular target: Gal(b1-3)GalNAc
# Procedure, shortened: as §1
# [10] = molecular target: Gal(b1-3)GalNAc(b1-3)Gal(a1-4)Gal(b1-4)Glc
# Procedure, shortened: as §1
# [11] = molecular target: Gal(b1-3)GlcNAc(b1-3)Gal(b1-4)GlcNAc(b1-6)[Gal(b1-3)GlcNAc(b1-3)]Gal(b1-4)Glc
# Procedure, shortened: as §1
# [12] = molecular target: Gal(b1-3)[Fuc(a1-4)]GlcNAc(b1-3)Gal(b1-4)[Fuc(a1-3)]GlcNAc
# Procedure, shortened: as §1
# [13] = molecular target: Gal(b1-3)[GlcNAc(b1-6)]GalNAc
# Procedure, shortened: as §1
# [14] = molecular target: Gal(b1-4)GalNAc(b1-3)[Fuc(a1-2)]Gal(b1-4)GlcNAc
# Procedure, shortened: as §1
# [15] = molecular target: Gal(b1-4)GlcNAc(b1-2)Man(a1-6)[Man(a1-3)]Man(b1-4)GlcNAc(b1-4)GlcNAc
# Procedure, shortened: as §1
# [16] = molecular target: Gal(b1-4)GlcNAc(b1-3)Gal(b1-4)Glc
# Procedure, shortened: as §1
# [17] = molecular target: Gal(b1-4)GlcNAc(b1-3)Gal(b1-4)GlcNAc(b1-3)Gal(b1-4)GlcNAc
# Procedure, shortened: as §1
# [18] = molecular target: Gal(b1-4)GlcNAc(b1-3)[Gal(b1-4)GlcNAc(b1-6)]GalNAc
# Procedure, shortened: as §1
# [19] = molecular target: Gal(b1-4)GlcNAc(b1-6)[Gal(b1-3)]GalNAc
# Procedure, shortened: as §1
# Gal3S6S(b1-4)GlcNAc6S = molecular target: Gal3S6S(b1-4)GlcNAc6S
# Procedure, shortened: as §1
# Gal6S(b1-4)Glc = molecular target: Gal6S(b1-4)Glc
# Procedure, shortened: as §1
# GalNAc(a1-3)GalNAc = molecular target: GalNAc(a1-3)GalNAc
# Procedure, shortened: as §1
# [20] = molecular target: GlcNAc(a1-4)Gal(b1-3)GlcNAc
# Procedure, shortened: as §1
# [21] = molecular target: GlcNAc(a1-4)Gal(b1-4)GlcNAc(b1-3)Gal(b1-4)GlcNAc(b1-3)Gal(b1-4)GlcNAc
# Procedure, shortened: as §1
# GlcNAc(b1-3)Gal(b1-4)Glc = molecular target: GlcNAc(b1-3)Gal(b1-4)Glc
# Procedure, shortened: as §1
# [22] = molecular target: Kdn(a2-3)Gal(b1-4)[Fuc(a1-3)]GlcNAc
# Procedure, shortened: as §1
# Man(a1-2)Man(a1-3)Man = molecular target: Man(a1-2)Man(a1-3)Man
# Procedure, shortened: as §1
# [23] = molecular target: Man(a1-2)Man(a1-6)[Man(a1-3)]Man(a1-6)[Man(a1-2)Man(a1-2)Man(a1-3)]Man(b1-4)GlcNAc(b1-4)GlcNAc
# Procedure, shortened: as §1
# [24] = molecular target: Neu5Ac(a2-3)Gal(b1-3)GalNAc
# Procedure, shortened: as §1
# [25] = molecular target: Neu5Ac(a2-3)Gal(b1-3)GlcNAc(b1-3)Gal(b1-4)GlcNAc
# Procedure, shortened: as §1
# [26] = molecular target: Neu5Ac(a2-6)Gal(b1-4)GlcNAc(b1-2)Man(a1-3)[Gal(b1-4)GlcNAc(b1-2)Man(a1-6)]Man(b1-4)GlcNAc(b1-4)GlcNAc
# Procedure, shortened: as §1
# [27] = molecular target: Neu5Gc(a2-3)Gal(b1-3)[Fuc(a1-4)]GlcNAc
# Procedure, shortened: as §1
binder,measurement,setting,value
B1,glycan array binding signal (z-score),[1],5.06
same,glycan array binding signal (z-score),[2],5.51
same,glycan array binding signal (z-score),[3],5.21
same,glycan array binding signal (z-score),[4],7.87
same,glycan array binding signal (z-score),[5],0.393
same,glycan array binding signal (z-score),[6],5.28
same,glycan array binding signal (z-score),[7],-0.265
same,glycan array binding signal (z-score),[8],-0.262
same,glycan array binding signal (z-score),[9],-0.258
same,glycan array binding signal (z-score),Gal(a1-4)Gal(b1-4)Glc,-0.267
same,glycan array binding signal (z-score),Gal(b1-3)GalNAc,-0.269
same,glycan array binding signal (z-score),[10],-0.262
same,glycan array binding signal (z-score),[11],0.682
same,glycan array binding signal (z-score),[12],-0.273
same,glycan array binding signal (z-score),[13],-0.27
same,glycan array binding signal (z-score),[14],-0.267
same,glycan array binding signal (z-score),[15],-0.271
same,glycan array binding signal (z-score),[16],1.53
same,glycan array binding signal (z-score),[17],5.22
same,glycan array binding signal (z-score),[18],-0.256
same,glycan array binding signal (z-score),[19],-0.268
same,glycan array binding signal (z-score),Gal3S6S(b1-4)GlcNAc6S,-0.261
same,glycan array binding signal (z-score),Gal6S(b1-4)Glc,-0.27
same,glycan array binding signal (z-score),GalNAc(a1-3)GalNAc,-0.27
same,glycan array binding signal (z-score),[20],-0.259
same,glycan array binding signal (z-score),[21],5.87
same,glycan array binding signal (z-score),GlcNAc(b1-3)Gal(b1-4)Glc,-0.271
same,glycan array binding signal (z-score),[22],-0.27
same,glycan array binding signal (z-score),Man(a1-2)Man(a1-3)Man,-0.268
same,glycan array binding signal (z-score),[23],-0.263
same,glycan array binding signal (z-score),[24],-0.269
same,glycan array binding signal (z-score),[25],0.372
same,glycan array binding signal (z-score),[26],-0.267
same,glycan array binding signal (z-score),[27],-0.272

# From the supplement of paper PMC8728848
